Results reported in publication PMC5540273 (PLoS ONE, 2017).

Tests used:
Details in all cases: concentration: 1 μM, replicates: in singlicate; n = 1
ASK2 = tested on: T1, ASK2
T1 construct: gene MAP3K6

AURKA = tested on: AURKA
AURKB = tested on: AURKB
AURKC = tested on: AURKC
AXL = tested on: AXL
BIKE = tested on: T2, BIKE
T2 construct: gene BMP2K

BLK = tested on: BLK
BMPR1A = tested on: BMPR1A
BMPR1B = tested on: BMPR1B
BMPR2 = tested on: BMPR2
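Note: KINOMEscan kinase panel screen.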

Row | Structure (SMILES) | %Inh (ASK2) [%] | %Inh (AURKA) [%] | %Inh (AURKB) [%] | %Inh (AURKC) [%] | %Inh (AXL) [%] | %Inh (BIKE) [%] | %Inh (BLK) [%] | %Inh (BMPR1A) [%] | %Inh (BMPR1B) [%] | %Inh (BMPR2) [%]
1 | CN1CCN(Cc2cccc(-c3ccc4c(Nc5ccc(Oc6ccccc6)cc5)ccnc4c3)c2)CC1 [GW578342] | 0 | 6 | 0 | 9 | 17 | 1 | 94.8 | 0 | 0 | 8
2 | c1ccc(-c2n[nH]cc2Nc2ccnc3ccccc23)nc1 [GW694077] | 1 | 15 | 45 | 78 | 0 | 100 | 28 | 0 | 3 | 47
3 | CNC(=O)c1ccccc1Nc1nc(Nc2ccc(N3CCOCC3)cc2)ncc1Cl.Cl [GSK1576028] | 16 | 100 | 99.9 | 100 | 100 | 100 | 99.7 | 28 | 100 | 53
4 | CN1CCN(CCCNc2nccc(-c3c(-c4ccc(F)cc4)nn4cc(C(F)(F)F)ccc34)n2)CC1 [GW621581] | 0 | 0 | 11 | 0 | 10 | 11 | 50 | 0 | 0 | 0
5 | COc1ccc(CNC(=O)NC2CCN(c3ccnc(Nc4ccc(F)cc4)n3)CC2)cc1 [GSK1379788] | 0 | 34 | 26 | 5 | 0 | 0 | 3 | 0 | 0 | 5
6 | c1ccc(-c2cnc3nccnn23)cc1 [AH20685] | 0 | 0 | 13 | 0 | 0 | 0 | 37 | 0 | 0 | 0
7 | Cn1cc(-c2[nH]c3cc(NC(=O)[C@H](N)C4CCCCC4)cc4c3c2C=NNC4=O)cn1 | 0 | 100 | 99.7 | 99.3 | 99.9 | 100 | 99.5 | 19 | 87 | 22
8 | COc1ccc(Nc2nccc(NCCNC(=O)c3cc4ccccc4s3)n2)cc1 [GSK1379896] | 0 | 16 | 0 | 17 | 14 | 4 | 23 | 0 | 0 | 0
9 | CCc1ccc(-c2ccc3c(c2)-c2c(cnn2C)S(=O)(=O)N3C)cc1 | 0 | 14 | 0 | 35 | 8 | 0 | 0 | 0 | 0 | 0
10 | COc1cc(Nc2nccc(N3CCC(NC(=O)c4cc5ccccc5s4)C3)n2)cc(OC)c1OC (stereo not drawn) [GSK1379760] | 100 | 59 | 68 | 86 | 14 | 70 | 100 | 0 | 0 | 13
11 | CC(C)c1nc(-c2cccc(NS(=O)(=O)c3c(F)cccc3F)c2F)c(-c2ccnc(Nc3ccc(N4CCOCC4)nc3)n2)s1 [GSK2008607] | 3 | 93.6 | 91.8 | 53 | 97.5 | 24 | 99.7 | 53 | 98.5 | 0
12 | O=C(NC1CCN(c2ccnc(Nc3ccc(F)cc3)n2)C1)c1cc2ccccc2s1 (stereo not drawn) [GSK1379716] | 9 | 4 | 24 | 53 | 19 | 26 | 62 | 0 | 0 | 0
13 | CC(C)(C)c1ccc2nccc(Nc3cccc(O)c3)c2c1 [GW856795] | 0 | 0 | 33 | 0 | 70 | 0 | 59 | 0 | 44 | 38
14 | Oc1cc(Nc2ccnc3cc(I)ccc23)ccc1F [GW552771] | 4 | 0 | 8 | 8 | 3 | 5 | 80 | 56 | 99.9 | 6
15 | COc1cc2c(cc1OCCN1CCNCC1)ncc1c3ccc(C#N)cc3[nH]c21 | 16 | 21 | 65 | 9 | 32 | 97.8 | 0 | 12 | 22 | 19
